This is a sample that favours compounds with a hit; in the whole collection about 0.68% have one here.
ugtP null kill = compounds lethal to S. aureus RN4220 ugtP deletion mutant; growth inhibition, % (no concentration beside the values); OD600 growth, 16 h; 0.54% of 330,000 active; in the data active = growth inhibition above about 68%;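 also: plate controls were untreated wells for no effect and antibiotic for full effect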
RN4220 kill = kills Staphylococcus aureus RN4220; inhibition, % (no concentration beside the values); AID 1259311; 0.33% of 330,000 active; S. aureus RN4220 growth, OD600, 16 h; in the data active = inhibition above about 85%;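 also: plate controls were untreated cells for no effect and reference antibiotic for full effect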
Mtb hypoxia rep = inhibitors of hypoxia-regulated fluorescent reporter in Mycobacterium tuberculosis. M. tuberculosis hypoxia-regulated fluorescent reporter, fluorescence. fluorescence inhibition, % (test concentration not listed). 0.1% of 300,000 active; in the data active = fluorescence inhibition mostly above about 23%, no sharp cut-off; inactive = mostly below about 17%
* marks the source's active call; other numbers are inactive results; . = not tested or not shown.

SMILES | ugtP null kill | RN4220 kill | Mtb hypoxia rep
CCOC(=O)C=CC1CC2(CCO1)SCCCS2 (stereo not given) | -1 | 10 | 10
CCCCCCNC(=O)NC(Cc1ccc(O)cc1)C(=O)NCCCC1CN2C(=NCC2C)N1CC1CCC1 (stereo not given) | 2 | 5 | -2
CC(C)(C)CC(=O)NC(=S)Nc1ccccc1C(F)(F)F | 93* | 5 | -5
CC(C)CC1COCCS(=O)(=O)N1Cc1ccccc1F (stereo not given) | -10 | 1 | 3
N/C(=N\OC(=O)c1ccco1)c1ccc(Br)cc1 | 3 | 4 | .
COc1ccc2nc(N3C(=O)/C(=C/c4ccccc4)NC3=S)sc2c1 | 92* | 0 | 1
Cc1nnc(SCC(=O)NNC(=O)COc2ccc(Cl)cc2)s1 | 8 | 2 | 1
Cc1nnc(SCC2=C(C(=O)O)N3C(=O)C(NC(=O)COc4ccc(F)cc4)C3SC2)s1 (stereo not given) | 97* | 100* | .
CCN1C(=O)C2C(C)C3=C4C(CC(C(=O)OC)=CC(C(=O)OC)C4C(CC)(CC)C3=O)C2C1=O (stereo not given) | 4 | 3 | 17
CCC(C(=O)NC1CCN(C)CC1)c1ccccc1 (stereo not given) | 4 | 3 | 10
COc1ccc(-c2cc(C(F)(F)F)nc(N3CCN(C)CC3)n2)cc1 | 17 | 4 | 16
CCOC(=O)C1=CCC(c2ccccc2Cl)N(S(=O)(=O)c2ccc(C)cc2)C1C(=O)OCC (stereo not given) | 21 | 13 | 8
COc1ccccc1C1C(=C(O)c2ccccc2)C(=O)C(=O)N1CC(C)O (stereo not given) | 0 | 4 | 7
O=C(NN=CC1CCCCC1)c1cc(Cl)ccc1O | 11 | 8 | .
Cc1nnc(SCc2ccc(F)cc2Cl)s1 | 8 | 8 | 2
O=C(/C=C/c1ccco1)NCC(=O)NN=Cc1ccc(Cl)cc1 | -1 | 0 | 6
Cc1nc(Nc2ccc(Cl)c(Cl)c2)sc1C(=O)Nc1ccccc1 | 99* | 93* | 8
COc1cccc(NC(=O)CSc2nc3ccccc3cc2Cc2ccccc2)c1 | 14 | -5 | 13
NC(=NN=Cc1cccs1)SC1CC(=O)N(c2cccc([N+](=O)[O-])c2)C1=O (stereo not given) | -9 | 9 | 10
COc1ccc(C(=O)Nc2nnc(C3=COCCO3)o2)cc1 | -6 | 0 | -9
CC(O)C1CNC(=O)C(=O)N1CCc1cccc2ccccc12 (stereo not given) | 5 | 4 | 15
CC(C)(C)c1cc(CCC(=O)NNC(=S)NC(=O)c2ccccc2)cc(C(C)(C)C)c1O | 89* | 64 | -24
CCOc1ccc(-n2c(SCc3ccc([N+](=O)[O-])cc3)nnc2-c2ccccc2)cc1 | 86* | 59 | 5
CCCc1ccc(Oc2c(-c3ccc(O)c(C)c3O)n[nH]c2C)cc1 | 97* | 77 | 5
CCCCCc1nc2c(c(=O)c3ccccc3n2C)c(=O)n1C1CCCCCC1 | 100* | 99* | -2
SMILES | ugtP null kill | RN4220 kill | Mtb hypoxia rep
CCCOc1ccc(C(=O)C(CN2CCCC2)c2ccccc2)cc1 (stereo not given) | 58 | 15 | 14
Cc1nnc(SCC2=C(C(=O)O)N3C(=O)C(NC(=O)Cn4nc(C(F)F)c(Cl)c4C)C3SC2)s1 (stereo not given) | 100* | 100* | .
COc1ccc(C(C)=NNC(=S)Nc2cc(C)ccc2C)cc1 | 7 | 3 | 18
COc1ccc(CN2CCC3C=CCC(C(=O)NCCc4ccccc4)C3C2=O)cc1OC (stereo not given) | 3 | 5 | 12
CC1(C)C(=S)N(Cc2ccccc2)c2ccccc21 | 86* | -4 | 15
Cc1cc(N2CCOCC2)n2ncc(-c3ccc(Cl)cc3)c2n1 | 58 | 1 | 6
CCn1cc(C(=O)NCCN(C)C)c(=O)c2cc(F)c(N3CCN(C)CC3)cc21 | 23 | 5 | 13
O=C(Nc1ccc(Cl)c([N+](=O)[O-])c1)C(Sc1ccccc1)c1ccccc1 (stereo not given) | 99* | 86* | 3
O=C(NN=C/C=C/c1ccco1)c1cnccn1 | 14 | 2 | 13
CC(NC(=O)c1ccc(Cl)cc1)C(=O)NCCc1ccc(S(N)(=O)=O)cc1 (stereo not given) | -3 | 2 | 4
COC(=O)N1C(C)C=C[C@]1(Cc1ccccc1)C(=O)NCCCNc1ncc(C(F)(F)F)cc1Cl (stereo not given in full) | -35 | -4 | -1
CCOC(=O)C1C2COc3ccc(Cl)cc3C2N2C(=O)c3ccc(F)cc3NC(=O)[C@@]12C (stereo not given in full) | -32 | -5 | 2
FC(F)(F)Oc1ccc(C2NCc3ccccc3-n3cccc32)cc1 (stereo not given) | 94* | 18 | -11
CC=CC(=O)Nc1cccc(C2=NOC3(C2)CC(C(N)=O)N(C(=O)c2cc([N+](=O)[O-])cc([N+](=O)[O-])c2)C3)c1 (stereo not given) | 1 | 1 | 40*
CC(C)c1ccc(-n2c(O)c(/C=N/NC(=O)c3ccccc3O)c(=O)[nH]c2=S)cc1 | 10* | 88 | 15
CCCNC(=O)c1cn(CC)c2cc(N3CCN(C)CC3)c(F)cc2c1=O | 58 | 25 | .
CC(C)(C)OC(=O)NN=Cc1ccc([N+](=O)[O-])s1 | 15 | 4 | 4
O=C(OCc1ccccc1F)c1cc2ccccc2cc1O | 87* | 3 | -3
CC(=NNC(=O)CNC(=O)c1ccco1)c1ccc(Cl)cc1 | -9 | -7 | -11
COc1ccc(-c2nnc(NC(=O)c3ccc(S(=O)(=O)N4COCC4(C)C)cc3)o2)cc1 | 49 | 54 | 1
CN(C)CCOc1ccc(C(=C(CCCl)c2ccccc2)c2ccccc2)cc1 | 76 | 23 | 19
O=C1C2C(c3ccc(F)cc3)N3C(=O)N(c4cccc(F)c4)C(=O)[C@@]3(Cc3ccc(Cl)cc3)C2C(=O)N1C1CCCCC1 (stereo not given in full) | -36 | -3 | 3
COc1cccc(C2c3c(C)nn(-c4ccc([N+](=O)[O-])cc4)c3N=C3C(=O)Nc4ccccc4N32)c1 (stereo not given) | 23 | 6 | -16
Cc1ccc(S(=O)(=O)Nc2ccc3c(c2)CC(=O)N(C(C)CO)CC(C)C(CN(C)Cc2ccc(-c4ccccc4)cc2)O3)cc1 (stereo not given) | -10 | -2 | -3
O=C(NC(=S)Nc1ccc(Br)c(Cl)c1)C1CC1 | 49 | -11 | 13
SMILES | ugtP null kill | RN4220 kill | Mtb hypoxia rep
CC1CCCN(C(=O)CSc2nnc(-c3ccc(O)cc3)o2)C1 (stereo not given) | 5 | 1 | 18
COc1cc(NC(=O)C2CCCN(S(=O)(=O)c3cccc4cccnc34)C2)cc(OC)c1OC (stereo not given) | -1 | 5 | 5
CSc1ccc(C=NNC(=O)c2cccc(O)c2)cc1 | -1 | -4 | .
CN(N=Cc1ccccc1Cl)c1ncc(Cl)cc1C(F)(F)F | 85* | -5 | 5
CC(=O)OCC1=C(C(=O)O)N2C(=O)C(NC(=O)Cn3nc(C(F)F)c(Cl)c3C)C2SC1 (stereo not given) | 96* | 99* | .
COc1ccccc1C(=O)NNC1=C(C(=O)C(F)(F)F)CCC1 | 99* | 101* | -3
O=C(CCC1CCCC1)c1c(O)c2ccccc2oc1=O | 100* | 100* | 1
CC(C)(C)c1csc(NN=Cc2ccc(O)cc2)n1 | 25 | 16 | 34*
COC(=O)C1=C(c2cccc3c2S(=O)(=O)c2ccccc2-3)CC2CCC1N2C(=O)N1CCOCC1 (stereo not given) | 2 | 5 | 10
CN(C)c1ccc(/C=C/C(=O)c2c(O)c3ccccc3oc2=O)cc1 | -7 | 6 | 2
CCC(C)C1CNC(=O)C(=O)N1CCCc1cc(OC)c(OC)c(OC)c1 (stereo not given) | 4 | 5 | 11
O=C(c1cnn(-c2ccccc2)c1)c1cc(Br)ccc1O | 4 | 5 | 3
O=C1NCC(c2ccccc2)OC(=O)C(Cc2ccc(F)cc2)CCC=CCC1CC(=O)N(CCO)Cc1ccccc1 (stereo not given) | 5 | -6 | -2

Assay outcomes: PubChem, ICCB-Longwood Screening Facility, Harvard Medical School
